VACV Venus inh: inhibitors of vaccinia virus (Venus reporter); Vaccinia virus Venus reporter expression, fluorescence; hit rate 0.46% among 330,000; Potency, µM (highest dose often 36.5 µM), without a hit: top-dose activity change, negative = inhibition, most hits filed as inhibitors; calls by dose curve; tested in A549 cells; note: potency is the fitted concentration of half-maximal effect; nearly all actives have a fitted effect of over 30% in size
FMDV antiviral: blocks foot and mouth disease virus; hit rate 1.2% among 410,000; FMDV antiviral cell-based qHTS; Potency, µM (series often up to 57.9 µM), for inactives: at the highest dose activity change, negative = inhibition, hits mostly inhibitors; calls by dose curve; tested in HEK293T cells; note: read-out not given here; potency is the fitted concentration of half-maximal effect; nearly all actives have a fitted effect of over 45% in size
HCMV antiviral: human cytomegalovirus inhibition. HFF cells, HCMV-luciferase reporter, 72 h; active compounds read low. activity change, negative = inhibition, % at 57.5 µM. hit rate 4.5% among 410,000; in the data active = activity change below about -60%; inconclusive = no clear call, values can overlap the other calls; inactive = above about -39%
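Two-dose cell screen: HFF monolayers treated with compounds and infected with luciferase-expressing HCMV at 1 PFU/cell, 72 h at 37C, then lysed for luciferase measurement.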
VACV mCherry inh: inhibitors of vaccinia virus infection (mCherry reporter signal); Vaccinia virus mCherry reporter infection, fluorescence; Potency, µM (doses to about 36.5 µM), inactives show top-dose activity change, negative = inhibition, hits mostly inhibitors; hit rate 0.63% among 310,000; calls by dose curve; tested in A549 cells; note: potency is the fitted concentration of half-maximal effect; nearly all actives have a fitted effect of over 35% in size
Marburg entry inh: inhibitors of Marburg virus binding or cell entry | hit rate 1.8% among 300,000 | Marburg virus pseudotyped entry inhibition, cell reporter | Potency, µM (doses to about 37.8 µM), for the others: at the highest dose activity change, negative = inhibition, actives largely listed as inhibitors | AID 540276; calls by dose curve; tested in HEK293 cells; note: potency is the fitted concentration of half-maximal effect
Lassa entry inh: inhibitors of Lassa virus binding or cell entry; hit rate 1.2% among 300,000; Lassa virus pseudotype entry inhibition, cell reporter; Potency, µM (titrated, usually from 37.9 µM), inactives show at the highest dose activity change, negative = inhibition, most hits filed as inhibitors; calls by dose curve; tested in HEK293 cells; note: potency is the fitted concentration of half-maximal effect; nearly all actives have a fitted effect of over 50% in size
* marks the source's active call; other numbers are inactive results; i = inactive; ? = inconclusive; / = not tested or not shown; ! = not active in a repeat; [ ] = dose if it differs, or a comment. Sampled rows, rich in hits. Any-hit rate of the full collection: about 6.5%. % is set by controls: 0 for no effect and ±100 for the full control effect.

SMILES	VACV Venus inh	FMDV antiviral	HCMV antiviral	VACV mCherry inh	Marburg entry inh	Lassa entry inh
CC(=O)c1cccc(NC(=O)c2sc(-n3nc(C)c(Cc4ccc5c(c4)OCO5)c3C)nc2C)c1	?	?	15	-19%	?	-18%[46.1 µM]
CNC(=O)c1cc(S(=O)(=O)NCc2ccncc2)ccc1OC	/	-14%	?	/	/	/
CN(C)C(=O)CSc1nc2ccc(N3C(=O)c4ccccc4C3=O)cc2s1	/	1%	-65*	/	/	/
O=C1CN(S(=O)(=O)c2ccccc2)CCN1	3%	17%	12	-6%	4%	-2%
O=C(Nc1cccnc1)c1ccc(COc2ccccc2Br)cc1	/	-30%	-25	/	2%	/
COc1cc(NC(=O)COCc2cc(-c3ccc(F)cc3)on2)cc(OC)c1OC	-9%	-12%	-27	-17%	-4%[46.1 µM]	-9%[46.1 µM]
CC1CC(C)CN(S(=O)(=O)c2ccc3c(c2)oc(=O)n3CC(=O)N(C)Cc2ccccc2)C1 (stereo not given)	?	-27%	-79*	?	/	/
COC(=O)[C@]12CCCCC=C1N(Cc1ccc(Cl)cc1Cl)C(=O)[C@H](CC(=O)NCc1ccccc1)C2	-1%	-9%	6	i	/	/
O=C(N/N=C/c1ccc(-c2ccc([N+](=O)[O-])cc2)o1)[C@H]1C[C@@H]1c1ccccc1	10%	15%	0	-19%	-23%[46.1 µM]	?
FC(F)(F)c1cc(CCN2CCNC[C@@H]2Cc2ccccc2)cc(C(F)(F)F)c1	11µM*	-21%	-64*	13µM*	/	/
C[C@H]1[C@H](c2ccccc2)Oc2cccc(N3CCCC3)c2S(=O)(=O)N1Cc1cccc(F)c1	/	/	-15	/	/	/
COc1ccc(C/C(N)=N/OC(=O)c2ccc(Cl)cc2)cc1	-4%	7%	?	i	-19%[46.1 µM]	?
Cc1c(C(=O)NCc2cccs2)oc2ccc(Br)cc12	/	41%	14	/	7.3µM*	?
NC(=O)CC(NC(=O)Cc1ccc(Br)cc1)c1ccc(N2CCC(Cc3ccccc3)CC2)c([N+](=O)[O-])c1 (stereo not given)	11µM*	?	-15	?	/	/
CC(=O)Nc1ccc(S(=O)(=O)N2CCN(S(=O)(=O)c3ccc(NC(C)=O)cc3)CC2)cc1	-2%	-17%	/	i	10%[46.1 µM]	1%[46.1 µM]
O=C(Nc1ccc(N2CCN(C(=O)c3ccccc3)CC2)cc1)c1ccc2c(c1)OCCO2	-11%	32µM*	-69*	-4%	?	?
CS(=O)(=O)c1ccc2nc(NC(=O)CN3CCC(Cc4ccccc4)CC3)sc2c1	-14%	0%	-85*	-27%	-3%[46.1 µM]	15%[46.1 µM]
c1cncc(-c2nc(NCc3ccc4c(c3)OCO4)c3ccccc3n2)c1	/	?	0	/	/	/
CN(C)S(=O)(=O)c1ccc(C(=O)NCCSc2c(-c3ccccc3)[nH]c3ccccc23)cc1	?	?	-72*	?	-5%[46.1 µM]	?
CN(C)c1ccc(C=Nc2cncc3ccccc23)cc1	-5%	/	/	-13%	/	/
CCN1CCN(S(=O)(=O)c2ccc(C(=O)Nc3sc4c(c3C(N)=O)CCN(CC)C4)cc2)CC1	-29%	-8%	-3	-17%	8.9µM*	?
O=c1[nH]c(CSc2nc3ccccc3[nH]2)nc2c1cnn2-c1ccccc1	-29%	22µM*	-86*	?	?	?
CC(C)CC(=O)NN(C)c1nc(-c2ccccc2)nnc1C(F)(F)F	-6%	-5%	-9	-6%	-27%[46.1 µM]	?
CCc1ccc2nc(N3CCN(C(=O)c4ccccc4)CC3)sc2c1	-24%	?	?	-14%	/	-8%[46.1 µM]
Cc1ncc2c(c1CNC(=O)c1ccc3c(c1)OCO3)CCN(C(=O)c1cc3ccccc3n1C)C2	4%	-1%	/	-7%	/	/
SMILES	VACV Venus inh	FMDV antiviral	HCMV antiviral	VACV mCherry inh	Marburg entry inh	Lassa entry inh
Cc1cccc(OCc2cc(=O)n3c(-c4ccccc4)csc3n2)c1C	-10%	-2%	-103*	-15%	?	-2%[46.1 µM]
CCCCOC(=O)Nc1nnc(-c2ccccc2OC)s1	3%	-2%	-83*	/	8%	-19%
O=[S+]1([O-])C[C@@H](N2CCN(CCO)CC2)[C@@H](COCc2ccccc2)N1	/	/	/	/	/	12%[46.1 µM]
Cc1ccc(/C=C/C(=O)c2ccccc(=O)c2O)c(C)c1	?	?	-82*	?	?	?
O=C(Nc1ccc(Cl)c(C(F)(F)F)c1)C1CCN(S(=O)(=O)c2cccc3nonc23)CC1	-12%	32µM*	?	-14%	?	?
Cc1cccc(-c2cc(C(=O)N3CCCc4ccccc43)c3ccccc3n2)c1	?	29%	42	?	?	-12%
O=C1N/C(=N/N=C/c2ccccc2O)SC1Cc1ccc(F)cc1 (stereo not given)	?	-5%	-66*	?	?	?
O=C(Nc1nc(-c2ccc(F)c(F)c2)cs1)c1ccc(OCC2CCCO2)cc1 (stereo not given)	-19%	2µM*	-69*	-24%	?	-23%
CC1O[C@@H](O[C@@H]2C(O)C[C@H](O[C@@H]3C(O)C[C@@H](OC4CC[C@@]5(C)C6CC(O)[C@@]7(C)C(C8=CC(=O)OC8)CC[C@@]7(O)C6CC[C@@H]5C4)OC3C)OC2C)CC(O)[C@H]1O (stereo not given in full)	1µM*	?	/	1µM*	/	/
CN(C)c1ccc(N=Cc2cccn2C)cc1	?	22%	?	?	?	6.3µM*
O=[N+]([O-])c1ccc(Sc2ncc3ccccn23)nc1	/	-4%	-65*	/	/	/
COc1cc(CNC2CCCC2)cc(Cl)c1OCc1ccccc1F	16µM*	/	?	?	?	?
CCN1CCN(c2nc3c(c(=O)[nH]c(=O)n3C)n2CCSc2nc3ccccc3s2)CC1	-9%	-18%	33	-11%	5%	/
O=C(C1CCC(Cn2c(=S)[nH]c3ccccc3c2=O)CC1)N1CCN(c2ccccn2)CC1 (stereo not given)	-9%	22µM*	-91*	-11%	-7%[46.1 µM]	?
COc1ccc(/C=C/c2ccc(=O)n(Cc3ccccc3)n2)cc1	-20%	-22%	-8	-10%	-29%[46.1 µM]	5µM*
CCn1c(CN2CCOCC2)nc2cc(NC(=O)c3ccc([N+](=O)[O-])cc3)ccc21	-30%	?	?	-30%	?	-18%[46.1 µM]
N#Cc1cc2c(nc1SCC(=O)Nc1cc(Cl)cc(Cl)c1)C1CCN2CC1	/	-13%	4	/	7%	5%
COC(=O)c1ccc(CNC(=O)COC(=O)c2ccc(N(C)C)cc2)cc1	-12%	?	-66*	-18%	?	?
Cc1ccc(CN2C[C@H](Sc3ccccn3)C[C@H]2C(=O)Nc2ccc3sc(C)nc3c2)cc1	-2%	4%	/	-8%	/	/
Cc1cc(C)cc(NC(=S)N2CCC(c3nc4ccccc4s3)CC2)c1	-8%	/	-85*	-10%	0%	-28%
CCCN(CC)c1ncnc2[nH]ncc12	-7%	-9%	-65*	-9%	?	9%
O=c1cc(COc2ccc(Cl)cc2Cl)nc2scc(-c3ccccc3)n12	-7%	-13%	-20	-7%	-6%[46.1 µM]	5%[46.1 µM]
CC(C)(C)c1ccc(C(=O)C[n+]2ccccc2Cl)cc1	-12%	/	/	-16%	/	/
Cc1ccc(C(CCNC(C)c2cccs2)c2ccco2)cc1 (stereo not given)	-13%	46%	-61*	-22%	?	?
O=[N+]([O-])c1ccc(COc2ccccc2CO)cc1	/	/	63	/	/	/
O=C(c1cc(-c2ccncc2)nc2ccccc12)N1CCN(c2ncccn2)CC1	-18%	-22%	7	-7%	1.1µM*	-14%
COc1cccc(-n2c(SC)nnc2C2CCN(Cc3cccc(OC)c3O)CC2)c1	1%	-17%	/	-7%	/	/
O=C(NC(Nc1nc2ccc([N+](=O)[O-])cc2s1)(C(F)(F)F)C(F)(F)F)c1ccccc1Cl	/	2.5µM*	?	/	?	1.6µM*

Screening data as filed in PubChem.
